# Screening results: PubChem BioAssay, several laboratories
# ERa coact pot = enhancers of ERα–SRC-1 coactivator binding, primary screen, biochemical, TR-FRET, ERα LBD, low estradiol; TR-FRET ERalpha-LBD/SRC-Cy5 coactivator binding, 2 h; 100 = basal binding, no effect; coactivator binding (% of control), % at 25.6 µM; hit rate 1.3% among 86,000; AID 639, 2007; in the data active = activity above about 200%;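 note: binding measured in presence of low estradiol as agonist stimulus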
# FAK blocker = FAK kinase inhibitors, primary screen, biochemical | AID 727, 2007 | biochemical FAK kinase activity assay | hit rate 0.84% among 97,000 | inhibition, %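 (tested at 7 µM)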 | Focal adhesion kinase 1 (Homo sapiens), Q05397; in the data active = inhibition above about 19%
# Smad3 inh = Smad3/FoxH1 peptide binding inhibitors, primary screen, biochemical, TR-FRET; Mothers against decapentaplegic homolog 3 (Homo sapiens), P84022; TR-FRET Smad3/Dy647-FoxH1 peptide binding, europium anti-His; inhibition, % at 25 µM; hit rate 0.29% among 88,000; AID 630, 2007;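 active = compounds that reduce the energy-transfer binding signal between the protein and its labelled peptide by more than half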
# Target sequence (P84022 whole entry, looked up): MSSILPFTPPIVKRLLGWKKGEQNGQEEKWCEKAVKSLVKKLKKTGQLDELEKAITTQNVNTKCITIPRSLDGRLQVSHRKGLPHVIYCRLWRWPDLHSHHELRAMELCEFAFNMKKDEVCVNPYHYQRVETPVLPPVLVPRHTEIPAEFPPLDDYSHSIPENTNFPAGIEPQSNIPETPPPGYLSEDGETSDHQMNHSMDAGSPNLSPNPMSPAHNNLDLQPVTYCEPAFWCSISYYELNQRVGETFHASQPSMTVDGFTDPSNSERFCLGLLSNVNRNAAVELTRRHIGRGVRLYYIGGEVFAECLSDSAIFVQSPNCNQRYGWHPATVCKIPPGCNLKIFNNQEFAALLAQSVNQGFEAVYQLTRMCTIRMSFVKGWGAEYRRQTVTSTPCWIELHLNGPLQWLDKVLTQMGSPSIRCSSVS
# ERb SRC1 inh = inhibitors of ERβ-SRC1 coactivator interaction, primary screen, biochemical, TR-FRET, ERβ LBD, SRC-1 peptide; hit rate 1.3% among 86,000; Estrogen receptor beta (Homo sapiens), Q92731; inhibition, % at 25.6 µM; TR-FRET ER-beta LBD / SRC1-Cy5 peptide binding; receptor agonist-loaded with 1 µM estradiol;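 active = compounds whose percent inhibition of the receptor-coactivator binding signal exceeds about 50% in the single-dose screen, limit read from the data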
# ERa coact inh = ERα–SRC-1 coactivator interaction inhibitors, primary screen, biochemical, TR-FRET, ERα LBD, estradiol-bound | hit rate 1.7% among 86,000 | TR-FRET ER-alpha LBD / SRC-1 peptide | AID 629, 2007 | inhibition, % at 25.6 µM; in the data active = inhibition above about 50%
# A number is an active result; n = inactive; x = no result shown; [ ] = dose if it differs, or a comment. Compounds with a hit are over-represented: about 3.3% of the library has one in this group of screens.
SMILES,ERa coact pot,FAK blocker,Smad3 inh,ERb SRC1 inh,ERa coact inh
Cn1cnc([N+](=O)[O-])c1SCC(=O)O,x,x,n,x,x
O=C(Nc1ccc(C2CCCCC2)cc1)C1CCCN(c2ncccn2)C1 (stereo not given),223[fluorescence artefact?],x,n,n,n
O=C(O)/C(Cc1ccc([N+](=O)[O-])cc1)=N\O,x,x,n,x,x
C=CCn1c(SCC(=O)Nc2sccc2C(N)=O)nc2ccc(Cl)cc2c1=O,n,n,n,n,64[fluorescence artefact?]
Cc1sc(NC(=O)CSc2nnc(-c3ccc(F)cc3)o2)c(C#N)c1C,n,n,n,n,52
CCn1c2ccccc2c2nnc(NCCCO)nc21,x,x,n,x,x
Cc1ccc(C(=O)ONc2ccc(N=NC(=O)c3ccccc3O)cc2)cc1,n,n,n,52,72
O=S1(=O)OC(c2ccc(O)cc2)(c2ccc(O)cc2)c2ccccc21,x,x,97,x,x
O=C(OCc1cc(=O)n2c(n1)sc1ccccc12)c1ccc2c(=O)n3c(nc2c1)CCC3,n,x,n,n,79[fluorescence artefact?]
Cc1ccc(-c2cc3c(nn2)-c2ccccc2C3=O)cc1,n,x,n,n,63[fluorescence artefact?]
COc1ccc(NC(=O)c2ccccc2NC(=O)COc2ccccc2)cc1,211.4[fluorescence artefact?],n,n,n,56.3[fluorescence artefact?]
O=C(c1ccccc1)[C@H](Nc1ccc2ccccc2c1)c1ccccc1,x,x,n,x,x
CC(=O)NC(c1ccco1)c1ccc2cccnc2c1O (stereo not given),n,n,n,59[fluorescence artefact?],n
Cc1cc(NC(=O)CSc2nc3sc4c(c3c(=O)n2C)CCCC4)no1,n,n,n,n,65[fluorescence artefact?]
O=c1cc(-c2ccccc2Cl)c2c([nH]1)CCC2,n,x,n,57[fluorescence artefact?],n
COc1ccc(CNC(=O)C2CC(c3cccc(OC)c3)=NO2)cc1 (stereo not given),n,n,n,73[fluorescence artefact?],n
CN1CCN(CC(=O)N2c3ccccc3Sc3cc4ccccc4cc32)CC1,x,x,n,x,x
CCOc1ccc(C(=O)NCCn2cc(SCC(=O)Nc3cc(C)on3)c3ccccc32)cc1,n,n,n,n,n
COc1cc(/C=c2\s/c(=C(/C#N)C(=O)N3CCCC3)n(-c3ccccc3)c2=O)ccc1O,n,n,n,n,59
COc1cccc(OC)c1C(=O)N1CCN(c2ccccn2)CC1,n,n,n,52[fluorescence artefact?],n
COc1ccccc1C(=O)N1CCN(c2ccccn2)CC1,n,n,n,n,n
Cc1c(-c2nc(N)nc(C3CC3)c2C)nc(N)nc1C1CC1,x,x,n,x,x
Cc1occc1C(=O)NCc1cccc(CNC(=O)c2ccoc2C)c1,n,n,n,n,64.5
COc1cccc(C(CC(=O)Nc2cccc3ccccc23)NC(=O)c2ccccc2)c1 (stereo not given),x,n,x,x,x
CCOC(=O)c1sc(NC(=O)CCn2nnc3ccccc32)c(C(=O)OCC)c1C,n,x,n,n,n
SMILES,ERa coact pot,FAK blocker,Smad3 inh,ERb SRC1 inh,ERa coact inh
NCCNS(=O)(=O)c1ccc(N)cc1,x,x,n,x,x
Nn1c(Nc2ccccc2)nc2ccccc2c1=O,n,n,n,n,n
CCC(CC)C(=O)NCCc1ccc(OC)c(OC)c1,n,n,n,n,n
O=C(O)C(Sc1ccc(Cl)cc1)Sc1ccc(Cl)cc1,x,x,n,x,x
O=S1(=O)CCN(c2ccccc2CC(c2c[nH]c3ccccc23)c2c[nH]c3ccccc23)CC1,x,x,88,x,x
COc1ccc(CN2CC(C(=O)NCCCN3CCCCCC3)CC2=O)cc1 (stereo not given),202.6[fluorescence artefact?],n,n,n,n
CC(=O)Nc1nc2c(c3c1c(=O)oc1ccccc13)CCCC2,n,n,n,n,n
CCOC(=O)Cn1c(CN(C)Cc2ccccc2)nc2c1c(=O)n(C)c(=O)n2C,x,53,x,x,x
O=C(NC1CCCC1)c1cnn2c(C(F)(F)F)cc(-c3ccc4c(c3)OCO4)nc12,n,n,n,n,60[fluorescence artefact?]
COc1ccc(OCC(=O)Nc2cc(-c3nn(C)c(=O)c4ccccc34)ccc2OC)cc1,677.0[fluorescence artefact?],n,n,n,n
COc1cc(-c2csc(C)n2)ccc1O,n,n,n,n,n
O=C(O)c1cc2c(cc1S(=O)(=O)O)[C@@H]1[C@@H]([C@H]3[C@H]2[C@]2(Cl)C(Cl)=C(Cl)[C@@]3(Cl)C2(Cl)Cl)[C@]2(Cl)C(Cl)=C(Cl)[C@@]1(Cl)C2(Cl)Cl,x,x,n,x,x
O=C(Nc1nc2c(s1)CN(Cc1ccccc1)CC2)c1cccc(S(=O)(=O)N2CCc3ccccc32)c1,500[fluorescence artefact?],n,n,n,n
Nc1cccc2cc(S(=O)(=O)Nc3ccc(C(=O)O)cc3)ccc12,x,x,n,x,x
O=C(CSc1oc(-c2ccco2)nc1S(=O)(=O)c1ccc(Cl)cc1)NCC1CCCO1 (stereo not given),n,n,n,n,54[fluorescence artefact?]
